Bioassay records: PubChem, National Center for Advancing Translational Sciences (NCATS)
A selection: hits, their analogues and other compounds. The true share with any hit is near 1.2%.
gsp antag: qHTS for Antagonists of gsp, the Etiologic Mutation Responsible for Fibrous Dysplasia/McCune-Albright Syndrome: qHTS. 340,000 compounds, 0.4% hits. Potency, µM (series often up to 76.9 µM), for inactives: top-dose activity change, negative = inhibition, actives largely listed as inhibitors. gsp-mutant cells, cAMP HTRF, 30 min; calls by dose curve; cell line not stated here;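 note: intracellular cAMP measured with PDE inhibitor Ro 20-1724 present during compound exposure; potency is the fitted concentration of half-maximal effect; % is set by controls: 0 for no effect and ±100 for the full control effect; nearly all actives have a fitted effect of over 65% in size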
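G418-selected cells were plated in DMEM/10% FBS for 16-24 h at 37C, then treated with compounds plus the PDE inhibitor […] (300 uM solution added) for 30 min at 37C. Intracellular cAMP was measured by HTRF after 30 min lysis at room temperature.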
RXFP1 antag: qHTS Assay for Antagonists of the Relaxin Receptor RXFP1. AID 1259400, 2018. HEK293-RXFP1, relaxin-stimulated cAMP HTRF, 30 min; hits give low values. 350,000 compounds, 0.59% hits. activity change, negative = inhibition, % at 57.5 µM;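 active = activity change of -60% or lower, but not beyond a set lower limit; inconclusive = change between -60% and -40%, or beyond the set limit; inactive = change above -40%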; note: % is set by controls: 0 for no effect and ±100 for the full control effect
Target sequence (Q9HBX9 whole entry, looked up): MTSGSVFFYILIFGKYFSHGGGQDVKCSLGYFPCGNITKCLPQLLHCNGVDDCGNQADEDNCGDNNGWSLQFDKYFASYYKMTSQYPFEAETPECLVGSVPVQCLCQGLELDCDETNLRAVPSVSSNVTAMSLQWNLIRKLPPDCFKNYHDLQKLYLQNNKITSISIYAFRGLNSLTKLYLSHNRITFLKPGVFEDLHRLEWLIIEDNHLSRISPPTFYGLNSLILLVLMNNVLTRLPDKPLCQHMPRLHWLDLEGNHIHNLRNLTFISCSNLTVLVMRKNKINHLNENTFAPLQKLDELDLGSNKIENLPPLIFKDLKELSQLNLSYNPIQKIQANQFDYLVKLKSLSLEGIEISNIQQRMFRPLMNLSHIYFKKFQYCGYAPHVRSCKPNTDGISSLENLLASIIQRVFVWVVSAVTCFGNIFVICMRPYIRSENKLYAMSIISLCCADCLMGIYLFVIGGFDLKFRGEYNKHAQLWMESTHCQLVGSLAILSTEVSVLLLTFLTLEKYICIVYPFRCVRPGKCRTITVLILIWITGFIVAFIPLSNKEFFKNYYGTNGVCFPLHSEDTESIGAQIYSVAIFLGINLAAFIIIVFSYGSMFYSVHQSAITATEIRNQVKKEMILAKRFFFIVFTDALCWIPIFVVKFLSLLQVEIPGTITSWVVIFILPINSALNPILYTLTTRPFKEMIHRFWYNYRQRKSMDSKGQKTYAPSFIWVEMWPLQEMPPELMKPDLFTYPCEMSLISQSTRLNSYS
RXFP1 agonist: qHTS Assay for Agonists of the Relaxin Receptor RXFP1; Relaxin receptor 1 (Homo sapiens), Q9HBX9; HEK293T-RXFP1 cAMP TR-FRET, 30 min; response scale: percent of porcine relaxin response, buffer zero; Potency, µM (titrated, usually from 57.5 µM), inactives show at the top dose activation, hits mostly activators; 370,000 compounds, 0.3% hits; active = well fitted activation curve with a large enough effect; inconclusive = small, poorly fitted or top-dose-only effect; note: potency is the fitted concentration of half-maximal effect; % is set by controls: 0 for no effect and ±100 for the full control effect; nearly all actives have a fitted effect of over 60% in size
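cAMP rise read by TR-FRET after 30 min, 37C compound exposure (up to 58 uM) in RXFP1-transfected HEK293 cells with Ro 20174 present. EC50 from Hill-equation fits, with 29 nM porcine relaxin as 100% and buffer as basal.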
pAkt inh: HTS Assay for Inhibitors of Akt Phophorylation: Primary Screen. Neuro2A IGF-stimulated pAkt S473 HTRF, 20 min; hits give low values. activity change, % for hits at 50 µM. 360,000 compounds, 0.32% hits. AID 651550, 2012; in the data active = activity change below about -80%; inconclusive = mostly about -51% to -80%; note: % is set by controls: 0 for no effect and ±100 for the full control effect
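Single-point screen (50 µM final compound) in Neuro2A cells stimulated 20 min with 6 nM IGF at 37 deg C. After lysis, Ser473-phosphorylated Akt read by HTRF (ex 330 nm, em 615/665 nm) as the 665/615 ratio.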
gsp ag: qHTS for Agonist of gsp, the Etiologic Mutation Responsible for Fibrous Dysplasia/McCune-Albright Syndrome: qHTS | gsp mutant cells, cAMP HTRF, 30 min | Potency, µM (top dose mostly 76.9 µM), for inactives: at the top dose activation (cAMP increase), hits mostly activators | 340,000 compounds, 0.13% hits | AID 624287, 2012; active = well fitted activation curve with a large enough effect; inconclusive = small, poorly fitted or top-dose-only effect, or another doubt; inactive = no such curve, though single readings can be large or run the other way; cell line not stated here;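 note: phosphodiesterase inhibitor Ro 20-1724 added with compounds to block cAMP breakdown; potency is the fitted concentration of half-maximal effect; nearly all actives have a fitted effect of over 60% in size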
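Cells in DMEM/10% FBS with G418 were pretreated with compounds in DMSO plus […] (300 uM stock) for 30 min at 37C. cAMP was measured by HTRF (cAMP-d2 plus anti-cAMP antibody-K) after 30 min at room temperature.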
The depositor's hits bear a star; i = inactive; ? = inconclusive; nt = no result shown; [ ] = dose if it differs, or a comment.

SMILES	gsp antag	RXFP1 antag	RXFP1 agonist	pAkt inh	gsp ag
CCCCSc1n[nH]c(=S)c2nc[nH]c12	7.5%	28.7	nt	i	?
CCCCCc1nc(-c2nonc2N)no1	0.1%	-15.1	2.8%	-120.3%*	7.3%
CC(=O)Nc1ccn(C2COC(COC(=O)c3ccccc3)O2)c(=O)n1 (configuration not stated)	nt	-13.9	nt	nt	nt
O=C(c1ccc(Oc2ccc([N+](=O)[O-])cc2Cl)cc1)N1CCCC1	11.2µM*	-38.5	-0.6%	i	-7.0%[15.4 µM]
CCn1ccc(NS(=O)(=O)c2ccc(N)cc2)nc1=O	nt	-16.3	nt	nt	nt
C=CCn1c(=O)n(CCC#N)c(=O)n(CCC#N)c1=O	8.2%	-10.4	0.0%	-98.7%*	-10.4%
Cc1cccc(N2CCN(C(=O)C3CCN(C(=O)c4cc5sccc5n4C)CC3)CC2C)c1 (configuration not stated)	nt	-65.3*	0.1%	nt	nt
CC(C)C[C@H](NC(=O)[C@H](CCc1ccccc1)NC(=O)CN1CCOCC1)C(=O)N[C@@H](Cc1ccccc1)C(=O)N[C@@H](CC(C)C)C(=O)[C@@]1(C)CO1	nt	13.2	nt	nt	nt
COc1cccc(C2/C(=C(\O)c3ccc4c(c3)OCCO4)C(=O)C(=O)N2c2nnc(C)s2)c1 (configuration not stated)	-9.7%	0.9	?	i	8.91µM*
COc1ccc(NC(=O)C2CCN(S(=O)(=O)c3c(C)noc3/C=C/c3cccs3)CC2)cc1Cl	nt	0.5	2.3%	nt	nt
Cc1cc(N)n2nc(C)c(-c3ccc(Cl)cc3)c2n1	nt	0.1	-0.6%	i	3.4%[15.4 µM]
Nc1ccccc1N1CCN(C(=O)c2ccccc2)CC1	-16.1%	-7.2	0.6%	-103.4%*	2.3%
Cn1cccc1/C=N/n1c(-c2ccc(C(C)(C)C)cc2)n[nH]c1=S	-18.5%	-64.3*	4.9%	i	-30.6%
O=C(Cc1c(F)c(F)c(F)c(F)c1F)Nc1nc(-c2ccccc2)cs1	-11.3%	-65.3*	9.6%	i	-6.5%[15.4 µM]
COc1ccc(C(=O)Oc2c(Sc3ccc(Cl)cc3)c(C)nn2C(C)(C)C)cc1OC	nt	nt	-0.2%	nt	nt
CC(C)n1nc(-c2cc3cc(O)ccc3[nH]2)c2c(N)ncnc21	nt	-37.8	nt	nt	nt
COC(=O)c1sc(S(=O)(=O)Nc2c(C)nn(C)c2C)c(C(=O)OC)c1C	1.0%	7.9	1.0%	i	7.5%[15.4 µM]
Cc1ccc(-c2nc3cc(C(C)C)ccc3o2)cc1NC(=O)c1cc([N+](=O)[O-])ccc1N1CCOCC1	nt	nt	1.5%	nt	nt
O=C(Nc1ccc(OC(F)F)c(Cl)c1)c1cccc(OC(F)F)c1	39.8µM*	-20.9	0.4%	nt	12.2%
COc1ccccc1CN1CCC(CNC(=O)c2cnn(-c3ccc(Cl)cc3)c2C2CCN(C(=O)OC(C)(C)C)CC2)CC1	nt	-61.1*	3.6%	nt	nt
COc1cccc2sc(N3CCN(C(=O)CCS(=O)(=O)c4ccc(F)cc4)CC3)nc12	nt	-15.7	3.2%	nt	nt
CCOc1ccc(-c2ccc(NS(=O)(=O)c3cc(C)c(C)cc3C)cc2)nn1	nt	-28.8	3.7%	nt	nt
N#Cc1c(SCC(=O)O)nc(-c2ccccc2)c2c1CCCC2	5.3%	1.8	28.5%	i	?
Cc1nnc(-c2cccc(Br)c2)c2cn(-c3ccccc3Cl)nc12	-10.4%	-63.5*	2.7%	i	28.3%
CC1CCCCC12NC(=O)N(CC(=O)Nc1sc3c(c1C(N)=O)CCC3)C2=O (configuration not stated)	0.0%	-8.1	-0.5%	-119.8%*	?
CCCCOc1ccc(Br)cc1CSC(=N)N	11.3%	-71.2*	0.6%	i	3.8%[15.4 µM]
CC(=O)NC(c1ccc(Cl)cc1Cl)c1ccc2cccnc2c1O (configuration not stated)	3.4%	nt	-0.6%	i	-26.4%
CCc1c(O)cc2n(c1=O)-c1ccc(Cl)cc1C2(C)C	44.7µM*	1.0	-0.2%	i	?
